Measured values: PubChem BioAssay AID2576 (National Center for Advancing Translational Sciences (NCATS), 2010)
“And” between values parts separate entries of the source, which are not always exact repeats. Equal values may be shown once. Inconclusive results are not listed. More than one record can exist for a structure, and the calls need not agree. The source made the active and inactive calls. Calls come from the whole dose curve; as a rule, active = well fitted activation curve with a large enough effect; inconclusive = small, poorly fitted or top-dose-only effect, or effect the other way; inactive = flat fitted curve, though single readings scatter.

Each compound was assayed against Pyruvate kinase PKM (Homo sapiens) (UniProt P14618) (assay: Secondary LDH Assay for Activators of Human Pyruvate Kinase M2 isoform: for Probe SAR). Conditions: purified hPK-M2, LDH-coupled NADH fluorescence kinetic; series mostly up to 58.4 µM; activation: at the top concentration.
Description: NIH Chemical Genomics Center [NCGC] Matthew G. Vander Heiden, M.D., Ph.D. [Harvard Medical School, 77 Avenue Louis Pasteur, Boston, MA 02115] NCGC Assay Overview: Human pyruvate kinase muscle 2 (hPK-M2)enzyme was supplied as a highly purified (>95% pure) preparation from Harvard Medical School and a secondary assay was used to evaluate compounds. This assay couples the formation of pyruvate from hPK-M2 using lactate dehydrogenase (LDH) and NADH. The depletion of NADH is followed in a fluorescent-based kinetic assay that follows the formation of pyruvate to lactate, as catalyzed LDH (described by Hannaert et al., 2002)1 Pyruvate kinase substrates, PEP and ADP, were present in the assay at 0.1 mM and 4 mM respectively. In this kinetic assay initial rates were determined by following the fluorescence of NADH depletion.
NCGC Assay Protocol Summary: Three uL of substrate mix (final concentration, 50 mM Tris-Cl pH 8.0, 200 mM KCl, 15 mM MgCl2, 0.1 mM PEP, 4.0 mM ADP, and 0.2 mM NADH) was dispensed into black-solid 1536 well plates. 23 nL of compounds were delivered by a pin tool and 1 uL of enzyme mix (final concentrations, 10 nM hPK-M2 and 1 uM of LDH) was added. Plates were immediately placed in ViewLux (Perkin Elmer) and NADH fluorescence was determined at 30 second exposure intervals for between 3 and 6 minutes. Data were normalized to the uninhibited and EC100 activation using known activators such as fructose-bis-phosphate.

Chain of Pyruvate kinase PKM (Homo sapiens) (P14618 whole entry, looked up, canonical isoform): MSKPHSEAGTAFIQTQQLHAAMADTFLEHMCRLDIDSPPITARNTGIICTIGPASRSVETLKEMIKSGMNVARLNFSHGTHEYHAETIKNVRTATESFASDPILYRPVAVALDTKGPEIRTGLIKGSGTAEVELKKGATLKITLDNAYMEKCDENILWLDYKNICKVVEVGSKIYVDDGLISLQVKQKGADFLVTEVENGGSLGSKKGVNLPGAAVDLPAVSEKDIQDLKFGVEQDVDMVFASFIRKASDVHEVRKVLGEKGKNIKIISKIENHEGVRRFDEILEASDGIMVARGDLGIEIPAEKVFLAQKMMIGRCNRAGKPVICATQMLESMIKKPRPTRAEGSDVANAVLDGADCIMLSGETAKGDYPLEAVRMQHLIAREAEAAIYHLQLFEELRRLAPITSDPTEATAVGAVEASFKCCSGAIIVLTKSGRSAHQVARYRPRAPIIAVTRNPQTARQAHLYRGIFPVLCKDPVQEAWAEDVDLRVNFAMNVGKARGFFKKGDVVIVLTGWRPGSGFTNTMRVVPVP

activation, inactive:
CCCCN1C(=O)c2ccccc2C1=O 2.71%
O=C1c2ccccc2C(=O)N1c1ccc2ccccc2n1 -12.5%
COc1ccccc1NS(=O)(=O)c1ccc2c(c1)CCC(=O)N2 20.2%
Cc1ccc(NS(=O)(=O)c2cc3c(cc2N2CCCCC2)NC(=O)CC3)cc1C 7.97%
O=C1CCc2cc(S(=O)(=O)Nc3ccc(F)cc3)ccc2N1 27%
O=C1c2ccccc2C(=O)N1c1cnc2ccccc2c1 21.2%
O=C1c2ccccc2C(=O)N1c1noc2ccccc12 -11.1%
O=C1c2ccccc2C(=O)N1c1ccc2ncccc2c1 -4.15%
Cc1ccc(NS(=O)(=O)c2cccc(F)c2)cc1C 18.4%
CN(C)c1cccc(S(=O)(=O)N2CCN(S(=O)(=O)c3ccc4c(c3)OCCO4)CC2)c1 2.94%
Cc1cc(C)n2c(Nc3ccccc3)c(-c3ccc(C)o3)nc2n1 -2.4%
Cc1ccccc1OC1=NS(=O)(=O)c2ccccc21 1.19%
Nc1cc(S(=O)(=O)N2CCN(S(=O)(=O)c3ccc4c(c3)OCCO4)CC2)ccn1 20.4%
O=C1c2ccccc2C(=O)N1c1cccc2cccnc12 1.58%
O=C1CCc2cc(S(=O)(=O)Nc3cccnc3)ccc2N1 -4.47%
O=C1c2ccccc2C(=O)N1c1cccc2cnccc12 -6.12%
O=C1CCc2cc(S(=O)(=O)NCc3ccccc3)ccc2N1 23.2%
Cc1ccc(NS(=O)(=O)c2cc3c(cc2/C=C/c2ccccc2)NC(=O)CO3)cc1C -4.81%
O=S1(=O)N=C(Oc2cccc(Cl)c2)c2ccccc21 -0.852%
Cc1ccc(N(C)S(=O)(=O)c2ccc3c(c2)CCC(=O)N3)cc1C 0.911%
Cc1nc(-c2ccc(S(=O)(=O)Nc3ccc(C)c(C)c3)s2)cs1 20.2%
COc1ccc(Nc2c(-c3ccc(C)o3)nc3ccccn23)cc1 -5.07%
COc1ccccc1N1C(=O)c2ccccc2C1=O 7.13%
Cc1ccc(NS(=O)(=O)c2cc3c(cc2-c2ccccc2)NC(=O)CO3)cc1C 5.95%
Cc1ccn2c(NC3CCCCC3)c(-c3ccc(C)o3)nc2c1 -14.6%
O=C1c2ccccc2C(=O)N1c1cccc(Cl)c1 -2.64%
O=C1c2ccccc2C(=O)N1c1ccccn1 -0.663%
COc1ccc(OC2=NS(=O)(=O)c3ccccc32)cc1 1.11%
Cc1ccc(NS(=O)(=O)c2ccc3c(c2)CCC(C)(C)O3)cc1C 11.9%
O=S1(=O)N=C(Oc2ccccc2Cl)c2ccccc21 4.09%
O=C1c2ccccc2C(=O)N1Cc1ccccc1 3.92%
CC(=O)Nc1cccc(S(=O)(=O)Nc2ccc(C)c(C)c2)c1 11.3%
O=C1CCc2cc(S(=O)(=O)Nc3ccccc3-c3ccccc3)ccc2N1 5.58%
O=C1c2ccccc2C(=O)N1c1cncc2ccccc12 -5.39%

Potency, inactive and 291 nM (active):
Cc1cc2c(s1)c1cnn(Cc3ccccc3F)c(=O)c1n2C

Potency, active:
Cc1ccc(NS(=O)(=O)c2ccc3c(c2)CCC(=O)N3)cc1C 0.146 µM
Cc1ccc(NS(=O)(=O)c2cc3c(cc2F)NC(=O)CC3)cc1C 2.59 µM
Cc1ccc(NS(=O)(=O)c2cc3c(cc2Cl)NC(=O)CO3)cc1C 0.819 µM
Cc1ccc(NS(=O)(=O)c2ccc3c(c2)CCC(=O)N3)cc1 5.17 µM
COc1cc(F)c(S(=O)(=O)N2CCCN(S(=O)(=O)c3cccc(N)c3)CC2)c(F)c1 1.83 µM
